{"source": "PubChem BioAssay", "key": {"[1]": {"assay": "compounds altering circadian rhythm period length – cell-based, LOPAC library, luminescence reporter (AID 2774)", "details": "circadian reporter cells, at 7 µM, actives lie on both sides"}, "[2]": {"test_system": "Hepatitis C virus NS3 helicase", "assay": "blockers of NS3h binding to ssDNA – biochemical, fluorescence polarization, LOPAC1280 library, primary screen (AID 687035; in the data active means inhibition above about 37%)", "details": "Purified HCV NS3 helicase, Cy5-dT15 ssDNA binding fluorescence polarization; stronger effect = higher value; concentration not given here"}, "[3]": {"assay": "compounds altering Cy5-DNA-NS3h complex signal – biochemical, LOPAC1280, artefact control for HCV NS3 helicase inhibitor project (AID 687037)", "details": "Cy5-DNA-NS3h complex fluorescence interference counterscreen"}, "[4]": {"assay": "viability loss with induced miR-34 in A549 – imaging, A549 dox-inducible miR-34, nuclei and caspase counts, primary screen (AID 1347080;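 active means compounds whose cell count with miR-34 switched on is under 0.7 times the count with it off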)", "details": "A549 miR-34 inducible, Hoechst nuclei count, 48 h"}, "[5]": {"assay": "blockers of cellular phospholipid synthesis – cell-based, LOPAC library, screen 4, primary screen (AID 1347384)", "details": "animal cells, phospholipid biosynthesis inhibition screen; at 10 µM"}, "[6]": {"assay": "galactose survival enhancers in mitochondrial complex I cybrids – cell-based, galactose medium, ATP luminescence, primary screen (AID 1645843;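 active means z-score of at least 1.8 in each of two replicates, scored against plate mean and spread of sample wells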;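 further: positive z means more ATP and so rescue of galactose-driven cybrid death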)", "details": "complex I mutant cybrid cells, 72 h, stronger effect = higher value"}, "[7]": {"assay": "compounds altering viability of human ES cells (AID 493140);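 further: cells exposed to compounds for four days before counting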", "details": "human embryonic stem cell survival screen; stronger effect = higher value"}, "[8]": {"details": "stronger effect = lower value, cell number ratio, induced over uninduced"}, "[9]": {"details": "measured here: relative caspase fold change +Dox/-Dox"}, "[10]": {"details": "measured here: total cells with miR-34 induction, stronger effect = lower value"}, "[11]": {"details": "measured here: total cells without miR-34 induction"}}, "note": "Calls of active or inactive are those of the source. Unless noted, how the calls were made is not given here."}
{"smiles": "CC(N)=NCCCC[C@@H](N)C(=O)O", "values": [{"measurement": "period change", "setting": "[1]", "result": "0.055 h (inactive)"}, {"measurement": "inhibition", "setting": "[2]", "result": "-4% (inactive)"}, {"measurement": "fluorescence ratio (interference)", "setting": "[3]", "result": "0.9 (inactive)"}, {"measurement": "fold change", "setting": "[4]; [8]", "result": "1.08 (inactive)"}, {"measurement": "fold change", "setting": "[4]; [9]", "result": 1.26}, {"measurement": "cell count", "setting": "[4]; [10]", "result": 11400}, {"measurement": "cell count", "setting": "[4]; [11]", "result": 10600}, {"measurement": "outcome", "setting": "[5]", "result": "inactive"}, {"measurement": "z-score", "setting": "[6]", "result": "0.39 (inactive)"}]}
{"smiles": "O=C(Nc1ccc2[nH]ncc2c1)C1CCC1", "values": [{"measurement": "fold change", "setting": "[4]; [8]", "result": "1.01 (inactive)"}, {"measurement": "fold change", "setting": "[4]; [9]", "result": 1.17}, {"measurement": "cell count", "setting": "[4]; [10]", "result": 9900}, {"measurement": "cell count", "setting": "[4]; [11]", "result": 9790}, {"measurement": "outcome", "setting": "[5]", "result": "inactive"}, {"measurement": "z-score", "setting": "[6]", "result": "0.43 (inactive)"}]}
{"smiles": "O=C(NOCC1CC1)c1cc(Br)c(F)c(F)c1Nc1ccc(I)cc1Cl", "values": [{"measurement": "fold change", "setting": "[4]; [8]", "result": "1.16 (inactive)"}, {"measurement": "fold change", "setting": "[4]; [9]", "result": 1.35}, {"measurement": "cell count", "setting": "[4]; [10]", "result": 1380}, {"measurement": "cell count", "setting": "[4]; [11]", "result": 1180}, {"measurement": "outcome", "setting": "[5]", "result": "inactive"}, {"measurement": "z-score", "setting": "[6]", "result": "-1.36 (inactive)"}]}
{"smiles": "Cn1c(=O)c2[nH]c(-c3ccccc3)nc2n(C)c1=O", "values": [{"measurement": "period change", "setting": "[1]", "result": "0.09 h (inactive)"}, {"measurement": "inhibition", "setting": "[2]", "result": "-3% (inactive)"}, {"measurement": "fluorescence ratio (interference)", "setting": "[3]", "result": "1 (inactive)"}, {"measurement": "fold change", "setting": "[4]; [8]", "result": "1.06 (inactive)"}, {"measurement": "fold change", "setting": "[4]; [9]", "result": 3.05}, {"measurement": "cell count", "setting": "[4]; [10]", "result": 10000}, {"measurement": "cell count", "setting": "[4]; [11]", "result": 9510}, {"measurement": "outcome", "setting": "[5]", "result": "inactive"}, {"measurement": "z-score", "setting": "[6]", "result": "1.04 (inactive)"}]}
{"smiles": "Nc1ncnc2c1ncn2[C@@H]1O[C@H](CO)[C@H](O)C1O", "note": "(stereo partly specified)", "values": [{"measurement": "period change", "setting": "[1]", "result": "0.045 h (inactive)"}, {"measurement": "survival", "setting": "[7]", "result": "3.25 (inactive)"}, {"measurement": "inhibition", "setting": "[2]", "result": "-1% (inactive)"}, {"measurement": "fluorescence ratio (interference)", "setting": "[3]", "result": "0.9 (inactive)"}, {"measurement": "fold change", "setting": "[4]; [8]", "result": "1 (inactive)"}, {"measurement": "fold change", "setting": "[4]; [9]", "result": 1.47}, {"measurement": "cell count", "setting": "[4]; [10]", "result": 11100}, {"measurement": "cell count", "setting": "[4]; [11]", "result": 11100}, {"measurement": "outcome", "setting": "[5]", "result": "inactive"}, {"measurement": "z-score", "setting": "[6]", "result": "2.61 (active)"}]}
{"smiles": "CN1C2CCC1CC(OC(=O)C(O)c1ccccc1)C2", "note": "(stereo unspecified)", "values": [{"measurement": "period change", "setting": "[1]", "result": "0.16 h (inactive)"}, {"measurement": "fold change", "setting": "[4]; [8]", "result": "1.02 (inactive)"}, {"measurement": "fold change", "setting": "[4]; [9]", "result": 1.06}, {"measurement": "cell count", "setting": "[4]; [10]", "result": 10900}, {"measurement": "cell count", "setting": "[4]; [11]", "result": 10700}, {"measurement": "outcome", "setting": "[5]", "result": "inactive"}, {"measurement": "z-score", "setting": "[6]", "result": "0.155 (inactive)"}]}
{"smiles": "CN1C2CC(OC(=O)[C@H](CO)c3ccccc3)CC1C1OC12", "note": "(stereo partly specified)", "values": [{"measurement": "period change", "setting": "[1]", "result": "0.01 h (inactive)"}, {"measurement": "survival", "setting": "[7]", "result": "4.58 (inactive)"}, {"measurement": "inhibition", "setting": "[2]", "result": "-4% (inactive)"}, {"measurement": "fluorescence ratio (interference)", "setting": "[3]", "result": "1 (inactive)"}, {"measurement": "fold change", "setting": "[4]; [8]", "result": "0.96 (inactive)"}, {"measurement": "fold change", "setting": "[4]; [9]", "result": 0.75}, {"measurement": "cell count", "setting": "[4]; [10]", "result": 10100}, {"measurement": "cell count", "setting": "[4]; [11]", "result": 10500}, {"measurement": "outcome", "setting": "[5]", "result": "inactive"}, {"measurement": "z-score", "setting": "[6]", "result": "0.535 (inactive)"}]}
{"smiles": "OCC1NCC(O)C(O)C1O", "note": "(stereo unspecified)", "values": [{"measurement": "period change", "setting": "[1]", "result": "0.035 h (inactive)"}, {"measurement": "inhibition", "setting": "[2]", "result": "-2% (inactive)"}, {"measurement": "fluorescence ratio (interference)", "setting": "[3]", "result": "1 (inactive)"}, {"measurement": "fold change", "setting": "[4]; [8]", "result": "0.93 (inactive)"}, {"measurement": "fold change", "setting": "[4]; [9]", "result": 1.34}, {"measurement": "cell count", "setting": "[4]; [10]", "result": 9950}, {"measurement": "cell count", "setting": "[4]; [11]", "result": 10700}, {"measurement": "outcome", "setting": "[5]", "result": "inactive"}, {"measurement": "z-score", "setting": "[6]", "result": "-0.145 (inactive)"}]}
{"smiles": "CC(C)(NS(=O)(=O)c1ccc(Oc2ccc(F)cc2)cc1)C(=O)NO", "values": [{"measurement": "fold change", "setting": "[4]; [8]", "result": "1.15 (inactive)"}, {"measurement": "fold change", "setting": "[4]; [9]", "result": 0.625}, {"measurement": "cell count", "setting": "[4]; [10]", "result": 7840}, {"measurement": "cell count", "setting": "[4]; [11]", "result": 6810}, {"measurement": "outcome", "setting": "[5]", "result": "inactive"}, {"measurement": "z-score", "setting": "[6]", "result": "-1.27 (inactive)"}]}
{"smiles": "O=C(O)/C(=C/c1c(C(=O)O)[nH]c2cc(Cl)cc(Cl)c12)c1ccccc1", "values": [{"measurement": "period change", "setting": "[1]", "result": "0.21 h (inactive)"}, {"measurement": "inhibition", "setting": "[2]", "result": "0% (inactive)"}, {"measurement": "fluorescence ratio (interference)", "setting": "[3]", "result": "1 (inactive)"}, {"measurement": "fold change", "setting": "[4]; [8]", "result": "1.07 (inactive)"}, {"measurement": "fold change", "setting": "[4]; [9]", "result": 0.725}, {"measurement": "cell count", "setting": "[4]; [10]", "result": 9940}, {"measurement": "cell count", "setting": "[4]; [11]", "result": 9320}, {"measurement": "outcome", "setting": "[5]", "result": "inactive"}, {"measurement": "z-score", "setting": "[6]", "result": "1.03 (inactive)"}]}
